Screening data from PubChem BioAssay.
Shown are actives, neighbours in structure and some others; about 2.8% of the full set was active somewhere.
Wnt act = activates Wnt/beta-catenin signaling in a reporter cell assay | activator, plate reader | activation, % at 9.35 µM | actives 1.2% (n = 300,000); in the data active = activation above about 30%, passing the limit was not always enough; inconclusive = no clear call, values can overlap the other calls;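 note: 0% = neutral control wells and 100% = positive control wells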
esBAF inh = inhibitors of esBAF chromatin remodeling in mouse ES cells. reporter increase, % at 12.5 µM. actives 2% (n = 350,000). Bmi1-luciferase knock-in reporter, 24 h; 100% = twice the neutral-well signal; in the data active = activation above about 40%; inconclusive = no clear call, values can overlap the other calls;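 note: 0% = median of the plate's neutral control wells and 100% = double that signal; a rise in the Bmi1 reporter signal indicates esBAF inhibition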
GAA850 FXN act = frataxin GAA850 promoter activation. actives 0.56% (n = 360,000). HEK293 lucGAA850 FXN promoter luciferase reporter, 24 h; percent of 10 µM SAHA response. AID 540364. activation, % at 6 µM;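 active = activation above the average of all compounds screened plus 3 SD, cutoff fixed separately per campaign, cut at about 7.5% in these data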;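 note: 0% = DMSO wells and 100% = 10 µM SAHA wells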
MITF act = activators of MITF-driven TRPM1 promoter activity in SK-MEL-5 cells | activation, % at 12.5 µM | SK-MEL-5 TRPM1-promoter luciferase, 24 h; % of positive control, neutral wells = 0 | actives 0.75% (n = 300,000) | AID 588334;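 active = mean activation of at least 80% with every replicate also reaching 80%; inconclusive = mean reaches 80% but some replicate falls short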;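 note: 0% = neutral control wells and 100% = parthenolide positive control wells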
GAA30 counter = activates GAA30 frataxin promoter, counter-screen for GAA850 activators. shares compounds with GAA850 FXN act. HEK293 lucGAA30 FXN promoter luciferase, 24 h; DMSO = 0%, 5 µM ipriflavone = 100%. activation, % at 6 µM. actives 66% (n = 1,900). AID 588350;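 active = mean activation above the mean of solvent-only control wells plus 3 SD, cut at about 22% in these data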;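 note: counterscreen of GAA850 promoter hits where activity marks nonselective or luminescence artifacts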
GAA850 confirm = GAA850 FXN promoter activation confirmation; shares compounds with GAA850 FXN act; HEK293 lucGAA850 FXN promoter luciferase reporter, 24 h; 100% = activation by SAHA; activation, % at 6 µM; actives 86% (n = 1,900); AID 588351;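 active = mean activation above a set limit taken from the primary screen, cut at about 8% in these data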;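 note: 0% = DMSO wells and 100% = 10 µM SAHA wells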
esBAF Ring1 qPCR = esBAF inhibition confirmed by Ring1 de-repression. mouse ESC E14, Ring1 mRNA RT-qPCR fold change. shares compounds with esBAF inh. fold change at 33 µM. 550 tested, under 10 active;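 active = Ring1 gene expression raised more than 2-fold over untreated cells in both replicates at either tested dose; inconclusive = only one replicate above 2-fold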;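 note: Ring1 transcript normalised to actin housekeeping signal by TaqMan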
Fgf4 repress = esBAF inhibition confirmed by Fgf4 repression. actives 4% (n = 550). shares compounds with esBAF inh. mouse ESC E14, Fgf4 mRNA qPCR fold change; active compounds read low. Fgf4 expression fold change at 33 µM;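 active = Fgf4 expression under 0.8 fold of control in both repeat measurements at one or both tested doses; inconclusive = under 0.8 fold in just a single repeat measurement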;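 note: Fgf4 transcript normalised to actin in duplex TaqMan qPCR; cells exposed to compound for 24 h before lysis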
esBAF Bmi1 qPCR = confirmation of esBAF inhibitors: Bmi1 de-repression in mouse ESCs | AID 743180 | mouse ESE14 ES cells, Bmi1 mRNA qPCR fold; active compounds read high | 550 tested, under 10 active | fold change at 33 µM | shares compounds with esBAF inh;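 active = Bmi1 expression fold change above 6 at either tested concentration, seen in replicate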;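 note: higher fold means more Bmi1 de-repression and stronger esBAF inhibition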
A549 tox SP = cytotoxicity in A549 cells; shares compounds with esBAF inh; plate reader; cell viability change % (negative = cytotoxic), % at 25 µM, hits read low; 550 tested, under 10 active; AID 743188; call rule not given here
HepG2 cytotox SP = HepG2 cell cytotoxicity at single point. shares compounds with esBAF inh. plate reader; active compounds read low. activity change, negative = inhibition, % at 25 µM. actives 4% (n = 550); in the data active = activity change below about -50%
HEK293 tox SP = cytotoxicity in HEK293 cells. plate reader. shares compounds with esBAF inh. activity change, negative = inhibition, % at 25 µM, hits read low. actives 3% (n = 550); in the data active = activity change below about -38%, passing the limit was not always enough
Numbers without * were called inactive; ? = inconclusive; . = no result shown.

SMILES | Wnt act | esBAF inh | GAA850 FXN act | MITF act | esBAF Ring1 qPCR | Fgf4 repress | esBAF Bmi1 qPCR | A549 tox SP | HepG2 cytotox SP | HEK293 tox SP | others
Fc1ccc(-n2nnc(-c3ccccc3Br)n2)cc1 | -1 | 2 | 2 | 9 | . | . | . | . | . | .
O=C(NC1CCCCCCC1)c1c(O)c2ccccc2[nH]c1=O | . | 91* | 1 | 100* | 1.1 | 0.92 | 1.3 | -6 | 18 | -18
O=C(Nc1ccc2oc(-c3ccccc3)nc2c1)c1cccs1 | . | 78* | 2 | 71 | 0.88 | ? | 1.9 | -8 | -6 | -15
COC(=O)[C@@H]1[C@@H](CO)[C@@H]2Cn3c(ccc(-c4ccc(F)cc4)c3=O)[C@@H]2N1C(=O)C1CCC1 | . | 0 | . | . | . | . | . | . | . | .
COc1ccccc1Nc1nc(N)nc(-c2oc3ccccc3c2C)n1 | . | 6 | 2 | . | . | . | . | . | . | .
CN(C)c1ccc(C=Cc2nccc3ccccc23)cc1 | 3 | 70* | . | . | 1.5 | 1.1 | 4.2 | -48 | -75* | -63*
O=c1c2ccccc2[nH]c2ccc(O)cc12 | -3 | 12 | 8.2* | 9 | . | . | . | . | . | . | GAA30 counter=39*;GAA850 confirm=18*
Cc1ccc(CNC(=O)c2ccc(Cn3cc(-c4ccc(C)cc4)nc3-c3ccncc3)cc2)cc1 | 47* | 99* | -1 | . | 1.4 | 1 | 1.9 | -9 | 21 | -14
O=C(COC(=O)c1ccccc1O)NCCC1=CCCCC1 | 12 | . | 1 | 35 | . | . | . | . | . | .
C[C@H]1CN([C@@H](C)CO)C(=O)c2cc(-c3ccncc3)cnc2O[C@@H]1CN(C)C(=O)c1ccc(F)cc1 | . | 3 | . | . | . | . | . | . | . | .
Cc1ccc(NC(=O)NC(=S)NC(=O)c2ccccc2)cc1 | 4 | . | 8.2* | 21 | . | . | . | . | . | . | GAA30 counter=56*;GAA850 confirm=24*
CCc1ccccc1NC(=O)c1cc(-c2cccc(O)c2)on1 | 21 | 79* | 2 | . | 1.2 | ? | 1.2 | -17 | -11 | -18
OCC1CCCN(C(=S)Nc2ccc(Oc3ccccc3)cc2)C1 (configuration not stated) | 9 | 82* | 11* | 53 | . | . | . | . | . | . | GAA30 counter=105*;GAA850 confirm=34*
CC(C)(C)C(=O)N1CCN(c2nc3ccc(Br)cc3s2)CC1 | 3 | 93* | 0 | 45 | 1.1 | 1 | 1.7 | -3 | 10 | -27
CSc1nnc(-c2ccccc2Cl)o1 | . | 21 | 2 | 33 | . | . | . | . | . | .
CN1CCN(C(=O)C[C@H]2C[C@H]3c4cc(NC(=O)Nc5ccc(C(F)(F)F)cc5)ccc4O[C@H]3[C@@H](CO)O2)CC1 | . | -2 | . | . | . | . | . | . | . | .
Oc1ccc(-c2csc(Nc3ccccn3)n2)cc1O | 8 | 1 | 13* | . | . | . | . | . | . | . | GAA30 counter=96*;GAA850 confirm=56*
COC(=O)c1cc2c(s1)-c1ccccc1OC2 | 8 | 36 | 2 | 14 | . | . | . | . | . | .
CNC(=O)c1ccc(-c2cc3onc(-c4ccccc4)c3c(=O)n2C)cc1 | 43* | 81* | 1 | 96* | 0.92 | 0.88 | 1.5 | -10 | 15 | -2
C[C@@H]1CCCCO[C@H](CN(C)C(=O)c2ccncc2)[C@@H](C)CN([C@H](C)CO)C(=O)c2cc(NC(=O)c3ccncc3)ccc2O1 | . | 0 | . | . | . | . | . | . | . | .
Cc1cc(C(=O)COC(=O)c2ccc(N)c([N+](=O)[O-])c2)c(C)n1-c1ccc2c(c1)OCO2 | . | 11 | 0 | -12 | . | . | . | . | . | .
C[C@@H]1CN([C@H](C)CO)C(=O)c2cccc(NC(=O)Nc3ccccc3)c2O[C@@H]1CN(C)Cc1ccc2c(c1)OCO2 | . | -4 | . | . | . | . | . | . | . | .
COc1ccc(-c2ccc(SCC(=O)NC3CCCCC3)nn2)cc1 | 20 | 16 | 4 | 35 | . | . | . | . | . | .
COC(=O)C(Cc1c[nH]c2ccccc12)NC(=O)CNC(C)=O (configuration not stated) | . | -8 | 0 | 6 | . | . | . | . | . | .
O=C(C[C@@H]1CC[C@H]2[C@@H](COC[C@H](O)CN2C(=O)Nc2cc(Cl)cc(Cl)c2)O1)NCC1CCCCC1 | . | -7 | . | . | . | . | . | . | . | .
SMILES | Wnt act | esBAF inh | GAA850 FXN act | MITF act | esBAF Ring1 qPCR | Fgf4 repress | esBAF Bmi1 qPCR | A549 tox SP | HepG2 cytotox SP | HEK293 tox SP | others
Cc1cc(C)nc(NC(=O)CSc2nc3ccccc3s2)n1 | 0 | 31 | 2 | 42 | . | . | . | . | . | .
C[C@H]1CCCCO[C@H](CN(C)C(=O)Nc2ccc(F)cc2)[C@@H](C)CN([C@@H](C)CO)C(=O)c2cc(NC(=O)Nc3ccccc3)ccc2O1 | . | 5 | . | . | . | . | . | . | . | .
CN(Cc1nccn1C)C(=O)c1ccc2nc(Cc3ccccc3F)oc2c1 | 15 | 65* | 4 | 63 | 0.78 | 0.85 | 1.5 | -16 | -47 | -26
CC[C@@]1(C(=O)OC)N[C@H](CN(C)C(=O)COc2ccccc2)[C@@H]2C(=O)N(Cc3ccccc3)C(=O)[C@@H]21 | -2 | -4 | 9.5* | 1 | . | . | . | . | . | . | GAA30 counter=18;GAA850 confirm=7
C[C@@H]1CN([C@H](C)CO)C(=O)c2cc(NS(C)(=O)=O)ccc2O[C@@H]1CN(C)Cc1ccc(-c2ccccc2)cc1 | . | 8 | . | . | . | . | . | . | . | .
O=C(O)c1ccc(N=Nc2c(O)ccc3ncccc23)cc1 | 0 | -4 | 8.5* | -23 | . | . | . | . | . | . | GAA30 counter=108*;GAA850 confirm=39*
O=C(NC1CCCCC1)c1ccc2ccccc2c1O | 0 | 83* | -5 | . | 1.1 | 0.73* | 1.9 | -13 | 9 | -50*
COc1ccc(C(=O)Cn2cnc3ccccc3c2=O)c(OC)c1 | 10 | 15 | 7.7* | 44 | . | . | . | . | . | . | GAA30 counter=57*;GAA850 confirm=24*
Cc1ccc(C(=O)Nc2ccc(-c3csc(C)n3)cc2)cc1 | 24 | . | 4 | 34 | . | . | . | . | . | .
CCOCCn1c2ccccc2c2nc3ccccc3nc21 | 5 | 15 | 3 | 18 | . | . | . | . | . | .
O=S(=O)(NCCO)c1cccc2cccnc12 | -5 | -5 | 14* | 2 | . | . | . | . | . | . | GAA30 counter=20;GAA850 confirm=5
COc1ccc(C)c2sc(=NC(=O)c3cccc(N4C(=O)CCC4=O)c3)n(C)c12 | 0 | 76* | 5 | 55 | 1.5 | 0.98 | 1.6 | -9 | -19 | 2
Cc1cc(Br)ccc1OCc1nnc(-c2ccccc2)o1 | 25 | . | 5 | . | . | . | . | . | . | .
